# From PubChem BioAssay AID1347076 (National Center for Advancing Translational Sciences (NCATS), 2019)
# About 13,000 (3.2%) of roughly 400,000 compounds were called active. Another 18% or so got no clear call; they are omitted. For the sample, actives were picked, then their nearest neighbours and some compounds at random. Values without a mark were called inactive. The call rests on the fitted dose curve; in most records, active means well fitted cell-killing curve with a large enough effect; inconclusive means small, poorly fitted or top-dose-only effect, or effect the other way; inactive means flat fitted curve, though single readings scatter.
# Assay: qHTS assay for MDR1-selective chemotherapeutics: Primary screen using the drug-selected MDR subline cells KB-V1; further: nearly all actives have a fitted effect of over 60% in size
# Conditions: KB-V1 MDR cells viability, CellTiter-Glo, 72 h; series mostly up to 46.1 µM; activity change, negative = cytotoxicity: at the top concentration
# Source text: A prime difficulty in effectively treating cancer is the development of cellular resistance to multiple structurally unrelated anticancer drugs, a phenomenon known as multidrug resistance (MDR). […] Numerous strategies to overcome P-gp-mediated MDR have been explored, including the design of drugs that evade recognition and efflux, and development of inhibitors to block efflux and restore drug accumulation. […] An alternative approach is to exploit resistance by identifying drugs that target MDR cells over the non-resistant parental cells from which they were selected. […] The development of MDR1-selective agents represents a new strategy for resolving multidrug resistance, as it remains a long-standing clinical challenge for cancer chemotherapy.
# Our goal is to identify compounds that selectively kill P-gp-expressing MDR cells. We will identify MDR1-selective compounds by comparing toxicity of compounds in the screening library against parental, drug-naive (KB-3-1) adenocarcinoma cells as well as their drug-selected MDR sub-line (KB-V1). The differential toxicity of compounds against these two cell lines will be used to identify MDR1-selective compounds, whose cytotoxicity is potentiated, rather than diminished, by P-gp expression. This assay will be utilized to conduct a quantitative high-throughput screen (qHTS) in collaboration with the NIH Chemical Genomics Center to identify selective agents, and probe hits arising from the screen will be validated using secondary assays and characterized through a well-established follow-up research program. This screen was run against the entire NCGC library collection of about 400,000 compounds.
# NIH Molecular Libraries Probe Production Network [MLPCN]
# NIH Chemical Genomics Center [NCGC]
# PI: Michael Gottesman, National Cancer Institute, NIH
# Briefly, 5 microL of media containing either KB-V1 cells (columns 1-2, 4-48) are dispensed into Greiner white, treated solid-bottom 1536-well assay plates (media-only control is added to column 3). Compounds are then transferred via Kalypsys pin tool equipped with 1536-pin array (10 nL slotted pins, V&P Scientific, San Diego, CA). Following addition of compound, the plates are incubated at 37 degrees C for 72 hours. CellTiter-Glo (2.5 µL/well) is then added, and the plates are read in a ViewLux reader (Perkin-Elmer, clear luminescence filter, 1 second exposure, 1x binning) following a 10 minute incubation. All cells are dispensed in DMEM phenol-red free media containing 10% FBS.
# Library plates were screened starting from the lowest and proceeding to the highest concentration. Vehicle-only plates, with DMSO being pin-transferred to columns 5-48, will be inserted uniformly at the beginning and the end of each library in order to monitor and record any shifts in the background, which can be affected by reagent dispensers or loss in enzyme activity over time. Screening data will be corrected, normalized, and concentration-effect relationships will be derived by using publicly-available NCGC, NCATS curve fitting algorithms (http://ncgc.nih.gov/pub/openhts).
# On the % scale 0 is the no-effect control and ±100 the full control effect; potency means the concentration at half of the fitted maximal effect.
SMILES,"activity change, negative = cytotoxicity [%]",Potency
CC(C)c1cc(C(=O)N/N=C/C(Br)=C/c2ccccc2)n[nH]1,-26.2,–
Cc1cccc(C)c1N1CCN(S(=O)(=O)N2CCOCC2)CC1,–,16.4 µM (active)
COCCN(CCOC)S(=O)(=O)c1ccc(C(=O)Nc2nc3c(s2)CCc2ccccc2-3)cc1,–,8.2 µM (active)
O=C(c1ccc(S(=O)(=O)NCc2ccco2)cc1)N1CCN(c2ccccc2)CC1,-12.4,–
CCOC(=O)N/N=C/c1cn(Cc2ccccc2Cl)c2ccccc12,–,5.8 µM (active)
COc1cc(C(=O)Nc2ccc(OCc3cc(=O)n4cc(C)sc4n3)cc2)cc(OC)c1OC,28,–
CCOC(=O)c1ccc(-c2ccc(C(=O)Nc3cccnc3)o2)cc1,-20.6,–
COc1ccc(/C=C(\NC(=O)c2ccc(OC)c(OC)c2)C(=O)NCCc2c[nH]c3ccccc23)cc1,-26.9,–
CSc1ncnc2c1ncn2CC(=O)C1CCC2C3CCC4=CC(=O)CCC4(C)C3CCC12C (stereo unspecified),–,23.1 µM (active)
O=C(c1cccc(S(=O)(=O)Nc2ccccc2Cl)c1)N1CCN(C(=O)c2ccco2)CC1,0,–
CCC(=O)N1c2ccccc2CC1C(=O)N1CCN(c2ccccc2F)CC1 (stereo unspecified),-0.299,–
Cc1cn([C@H]2C[C@H](O)[C@@H](CNC(=O)[C@H](N)Cc3cccnc3)O2)c(=O)[nH]c1=O,-5.22,–
CCN(CC)c1ccc(NC(=O)c2ccc(Cl)nc2)cc1,–,4.61 µM (active)
CC(=O)c1ccc(NC(=O)CSc2nc(-c3ccccc3F)nc3c2c(=O)n(C)c(=O)n3C)cc1,27.3,–
Cc1[nH]c2ccccc2c1C(=O)C(=O)N(C)c1ccccc1,10.4,–
COc1cc2c3c(c1)/C(=C1/SC(=S)NC1=O)C(=O)N3C(C)(C)C=C2C,–,9.2 µM (active)
COc1ccc(-c2c(C#N)cnc(C)c2C)c(O)c1OC,12,–
COc1ccc(CCNc2nc(C)cc(C)n2)cc1OC,6.88,–
N#Cc1nc(NCc2ccc(Cl)c(Cl)c2)c2ncn(CCCO)c2n1,-9.95,–
C#CCNC(=O)C[C@@H]1C[C@@]2(C(=O)OCC)CCCC=C2N(Cc2ccco2)C1=O,0,–
CCCCCCN1CCN(C2CN(Cc3cn(Cc4ccc(F)cc4)nn3)S(=O)(=O)C2)CC1 (stereo unspecified),14.9,–
CCCCN(CC)C(=O)c1c[nH]c2ccc(S(=O)(=O)Nc3cccc(OC)c3)cc2c1=O,0.646,–
Cc1ccc(C(=O)CSc2nc(-c3ccccc3)nc3c2CCCC3)c(C)c1,0,–
CCCCOC(=O)/C(C#N)=C/c1ccc(-c2cccc(C(F)(F)F)c2)o1,9.63,–
CCOC(=O)C1(C)CCCN(C(=O)c2cccc(Cl)c2)C1 (stereo unspecified),-11.5,–
OC[C@@H]1CN(Cc2cccs2)C[C@H](n2cnc3c(Nc4ccccc4)ncnc32)O1,-0.405,–

SMILES,"activity change, negative = cytotoxicity [%]",Potency
CC1=C(C(=O)N(C)C)CC(CC(=O)NCCN2CCOCC2)C(=O)N1Cc1ccccc1 (stereo unspecified),-5.99,–
CCC(C)NC(=O)Cn1nc(C(F)(F)F)c2c1CCC2 (stereo unspecified),4.8,–
CCc1ccccc1N1CN(Cc2ccco2)CNC1=S,-5.41,–
Cc1noc(C)c1C(=O)N1CCC1(C)C(=O)NS(=O)(=O)c1ccc(C#N)cc1 (stereo unspecified),-16.6,–
CC(=O)Nc1ccc2c3c(ccc([N+](=O)[O-])c13)CC2,27,–
COc1ccc(CN(C(=O)c2cccs2)c2nccs2)cc1OC,-25.9,–
Cc1ccc(NC(=O)[C@H](Cc2ccccc2)NC(=O)CC[C@H]2O[C@@H](n3ccc(=O)[nH]c3=O)[C@H](O)[C@@H]2O)cc1C,-15.9,–
CCN(CC)CCN(C(=O)c1ccc2c(c1)CCCC2)c1nc2c(OC)cccc2s1,-19.3,–
Fc1ccc(N2CCN(Cc3cnc(Oc4ccc(Br)cc4)s3)CC2)cc1,0,–
COc1ccc(N2C(=O)CS(=O)(=O)C23C(=O)N(Cc2ccc(C)cc2)c2ccccc23)cc1Cl (stereo unspecified),3.01,–
OC(CBr)CN1CCCCC1 (stereo unspecified),6.25,–
Cn1c(=O)c2c(nc(SCC(=O)Nc3ccc(F)cc3)n2Cc2ccccc2)n(C)c1=O,12.7,–
COCCNc1ncnc2c1ncn2[C@H]1CN(Cc2ccc(OC)cc2)C[C@@H](CO)O1,3.06,–
COc1cccc(NC(=O)Nc2ccc3c(c2)N(C)C(=O)c2ccccc2S3)c1,-27,–
NC(=O)Cc1nc2scc(-c3ccc(Cl)cc3)c2c(=O)[nH]1,34.2,–
CCCCN(CCCNC(=O)c1cc(Nc2ccccc2OC)nc2ccccc12)c1ccccc1,14.8,–
Cc1cc(C)cc(Nc2ncnc3onc(-c4ccc(F)cc4)c23)c1,-3.6,–
O=Nc1c(O)cc(O)c2ccccc12,-0.874,–
Cn1c(=O)c2c(nc(Oc3ccc(C#N)cc3)n2Cc2ccc(Cl)cc2Cl)n(C)c1=O,4.58,–
NC(=O)c1ccccc1N(Cc1ccccc1)S(=O)(=O)c1ccccc1,0,–
Cc1nn(CC(=O)NCCc2ccccc2)c(=O)c2c1sc1ccccc12,-11.2,–
Cc1cc2ccccc2n1CCNC(=O)c1ccc(F)cc1,0,–
O[C@@H]1C[C@H](c2ccccc2)N(Cc2cccs2)C[C@H]1n1cc(C2CC2)nn1,18.2,–
CC(=O)Nc1c(-c2ccc(C)cc2)nc2ccc(Cl)cn12,-4.17,–
Cc1ccc(OCCSc2nc(-c3cccs3)nc3cc(=O)[nH]n23)cc1Cl,-5.26,–
OCCN1CCN(c2ncnc3c2ncn3[C@H]2CN(Cc3ccco3)C[C@@H](CO)O2)CC1,-0.202,–

SMILES,"activity change, negative = cytotoxicity [%]",Potency
COc1ccccc1Oc1ccc(S(=O)(=O)Nc2cccnc2)cc1,–,2.59 µM (active)
CC(=O)NCCC(=O)Nc1nc(-c2ccc3c(c2)OCCO3)cs1,13,–
CC1CC(NC(=S)N(C)C)CC(C)(C)C1 (stereo unspecified),-7.02,–
CCOC(=O)c1ccc(NC(=O)Cc2cccs2)cc1,-14.2,–
Cc1ccc(C)c(NC(=S)NNC(=S)Nc2ccc(C(C)C)cc2)c1,-25.9,–
CCOC(=O)N1CCC(N(CCOC)C(=O)Nc2ccc(C)c(C)c2)CC1,–,4.11 µM (active)
Cc1ccc(/C=N/NC(=O)CSc2nc3ccccc3o2)cc1,5.24,–
Cc1cc(Cl)ccc1OCCCC(=O)NCc1ccncc1,–,16.4 µM (active)
O=C(OCc1nc2ccccc2[nH]1)C1CCCCC1,27.9,–
COc1ccc(N(CCC#N)S(=O)(=O)c2ccc(Cl)cc2)cc1,–,16.4 µM (active)
CN(NC(=O)c1ccccc1F)c1nc(C(F)(F)F)nc2ccccc12,-12,–
COc1ccc(-c2ccc3ncnc(NCc4cccs4)c3c2)cc1OC,12.9,–
CCc1nc2ccc(C(=O)NCc3ccc(OC)cc3)cn2c1N(CC)Cc1cccc(Br)c1,-14.4,–
Cc1ccc(S(=O)(=O)N(CCc2ccccc2)c2ccc3c(c2)C2CC3CCN2C(=O)OCc2ccccc2)cc1 (stereo unspecified),-9.87,–
O=C(CC[C@H]1O[C@@H](n2ccc(=O)[nH]c2=O)[C@H](O)[C@@H]1O)N[C@H](Cc1ccccc1)C(=O)NCc1ccco1,3.99,–
CCC1CN(S(=O)(=O)c2cc(-c3cc(C)no3)ccc2C)c2cc(C)ccc2O1 (stereo unspecified),-17,–
CC(=O)c1ccc(NC(=O)CCc2nc(-c3ccc(C)cc3)no2)cc1,-10,–
CC(=O)c1ccccc1NC(=O)COC(=O)C1COc2ccccc2O1 (stereo unspecified),10.8,–
Cc1ccc(NS(=O)(=O)c2cc3c(cc2Br)NC(=O)CO3)cc1C,-18.7,–
O=C(NC1CCCCCCC1)c1cccs1,1.97,–
Cc1ccc(Nc2c3c(nc4ccccc24)CCC3)cc1,–,5.8 µM (active)
CCCCNS(=O)(=O)CCNCc1ccccc1OC,-3.58,–
CCCn1nc(C(=O)OCc2nc(N)nc(Nc3ccccc3C)n2)c2ccccc2c1=O,–,20.6 µM (active)
S=C(NCc1ccc(Cl)cc1)NC12CC3CC(CC(C3)C1)C2,–,16.4 µM (active)
Cc1[nH]n(-c2cccc(Cl)c2)c(=O)c1/C=N/n1c(C)nc2ccccc2c1=O,–,7.31 µM (active)
CC(C)OC(=O)CC(=O)CC(O)c1cccc([N+](=O)[O-])c1 (stereo unspecified),1.32,–

SMILES,"activity change, negative = cytotoxicity [%]",Potency
COC(=O)c1ccc2nc(-c3ccc(Cl)cc3)c(Cc3cccc(F)c3)n2c1,13.5,–
O=c1[nH]c(CN2CCN(S(=O)(=O)c3ccc4c(c3)OCCO4)CC2)nc2sc3c(c12)CCCC3,1.37,–
CCCCN1CC(N2CCN(Cc3cccc(C)c3)CC2)CS1(=O)=O (stereo unspecified),-5.98,–
CC(=O)C1=CCC(c2ccccc2)N(S(=O)(=O)c2ccc(C)cc2)C1 (stereo unspecified),4.38,–
COc1ccc(CCCNC(=O)C2Cc3c(-c4cccc(C(N)=O)c4)ccnc3O2)cc1 (stereo unspecified),-6.13,–
CC(C)(C)C1CCC(=O)N2CCC[C@]2(c2ccccc2)C1 (stereo partly specified),46.7,–
CCS(=O)(=O)N1Cc2ccccc2CC1C(=O)Nc1ccc(OC)cc1OC (stereo unspecified),3.09,–
COc1ccccc1CCNC(=O)C(=O)NCCC1CCCCN1S(=O)(=O)c1cccs1 (stereo unspecified),-9.95,–
O=c1oc2c(CN3CCCCC3)c(O)ccc2c2c1CCCCC2,–,5.8 µM (active)
CCCCNC(=O)c1ccccc1NC(=O)c1ccccc1N(C)S(C)(=O)=O,–,23.1 µM (active)
CC(=O)c1ccc(NC(=O)c2ccc3c(Cl)c4c(nc3c2)CCCC4)cc1,–,16.4 µM (active)
CCC(C)C(CO)NC(=O)/C=C/[C@H]1O[C@@H](n2cnc3c(NC(=O)c4ccccc4)ncnc32)[C@H](O)[C@@H]1O (stereo partly specified),0,–
Cc1cccc(CSc2nnc(Cn3c(=O)sc4ccccc43)n2C)c1,-15.3,–
COCC(C)n1c(SCc2ccc(C(=O)OC)o2)nc2ccccc2c1=O (stereo unspecified),-7.31,–
Cc1ccc(Cn2c(C)c3cnn(CC(=O)NCc4ccccc4)c(=O)c3c2C)cc1,-13.6,–
COC(=O)[C@]12CCCCC=C1N(Cc1ccc3c(c1)OCO3)C(=O)[C@H](CC(=O)N1CCOCC1)C2,-24.6,–
CCN(CC)C(=O)C1=C(C)N(Cc2ccc(OC)cc2)C(=O)C(CC(=O)NCCCCc2ccccc2)C1 (stereo unspecified),5.55,–
CCOC(=O)c1cn(Cc2cccc(C)c2)nn1,10.5,–
CCCCNC(=O)CCNC(=O)c1ccc(C(C)(C)C)cc1,–,14.6 µM (active)
CCCCCNC(=O)c1cccnc1SCC(=O)Nc1ccccc1OC,–,6.51 µM (active)
CCc1ccc2c(c1)NC(=O)C2(C)Cc1ccc(OC(F)(F)F)cc1 (stereo unspecified),-4.96,–
COc1cc2[nH]c(C)c(CCN3CCN(c4ccccc4)CC3)c2cc1OC,-6.06,–
COCOCCn1cc(CN2CCS(=O)(=O)N(Cc3ccc(-c4cccc(N(C)C)c4)cc3)C(CC(C)C)C2=O)nn1 (stereo unspecified),11.8,–
